Assay results from PubChem BioAssay AID1159580 (chemical genetic matrix, 2015).
Several values for one entry are separate records, joined by “and”; a condition that tells them apart may be missing. Equal values may be shown once. Among all 5,500 compounds or so, about 2,000 (36%) were called active. About 18% were inconclusive and are not listed. Rule as the data show it: active = normalized growth mostly below about 0.91 (no sharp cut-off); inconclusive = no clear call, values can overlap the other calls; inactive = mostly above about 0.92. Some of the results follow.

Assay: chemical genetic growth profiling, strain panel (AID 1159580);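 also: tested at 20 µM; growth read once vehicle control cultures reached saturation at 30 °C; 1 = growth at the plate median or of vehicle wells; lower values mean less growth of the strain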
Conditions: S. cerevisiae deletion strains, growth OD

Measured: normalized growth

CC(=O)NS(=O)(=O)c1ccc(N)cc1
inactive: locus YAL021C, strain ccr4, stronger effect = lower value 1 | locus YAL026C, strain drs2, stronger effect = lower value 1.01 | locus YAL030W, strain snc1, stronger effect = lower value 1.01 | locus YBL061C, strain skt5, stronger effect = lower value 0.999 | locus YBR009C, strain hhf1, stronger effect = lower value 1.01 | locus YBR021W, strain FUR4, stronger effect = lower value 0.987 | locus YBR023C, strain chs3, stronger effect = lower value 1.01 | locus YBR171W, strain sec66, stronger effect = lower value 1.02 | locus YBR229C, strain ROT2, stronger effect = lower value 0.986 | locus YBR231C, strain swc5, stronger effect = lower value 1.03 | locus YBR279W, strain paf1, stronger effect = lower value 1.01 | locus YCL011C, strain gbp2, stronger effect = lower value 1.02 | locus YCL016C, strain dcc1, stronger effect = lower value 1.01 | locus YCL029C, strain bik1, stronger effect = lower value 0.973 | locus YCL061C, strain MRC1, stronger effect = lower value 1.02 | locus YCL069W, strain vba3, stronger effect = lower value 1 | locus YCR088W, strain abp1, stronger effect = lower value 1.01 | locus YDL005C, strain med2, stronger effect = lower value 1.01 | locus YDL035C, strain GPR1, stronger effect = lower value 1 | locus YDL040C, strain nat1, stronger effect = lower value 0.995 | locus YDL074C, strain BRE1, stronger effect = lower value 1.02 | locus YDL101C, strain DUN1, stronger effect = lower value 0.987 | locus YDL134C, strain PPH21, stronger effect = lower value 0.99 | locus YDL185W, strain tfp1, stronger effect = lower value 0.98 | locus YDL192W, strain arf1, stronger effect = lower value 0.971 | locus YDR001C, strain nth1, stronger effect = lower value 1.01 | locus YDR069C, strain doa4, stronger effect = lower value 1.03 | locus YDR101C, strain arx1, stronger effect = lower value 0.971 | locus YDR137W, strain rgp1, stronger effect = lower value 0.997 | locus YDR150W, strain NUM1, stronger effect = lower value 0.994 | locus YDR159W, strain sac3, stronger effect = lower value 1.03 | locus YDR162C, strain NBP2, stronger effect = lower value 0.999 | locus YDR195W, strain ref2 0.998 | locus YDR297W, strain sur2, stronger effect = lower value 1 | locus YDR318W, strain mcm21, stronger effect = lower value 0.987 | locus YDR334W, strain swr1, stronger effect = lower value 0.999 | locus YDR335W, strain msn5, stronger effect = lower value 0.993 | locus YDR388W, stronger effect = lower value 0.977 | locus YDR392W, strain spt3, stronger effect = lower value 1.01 | locus YDR502C, strain sam2, stronger effect = lower value 0.99 | locus YEL003W, strain gim4, stronger effect = lower value 1.01 | locus YEL037C, strain rad23, stronger effect = lower value 1.01 | locus YEL061C, strain CIN8 (second series), stronger effect = lower value 1.02 | locus YEL061C, strain CIN8, stronger effect = lower value 0.993 | locus YER015W, strain faa2, stronger effect = lower value 1.01 | locus YER016W, strain bim1, stronger effect = lower value 1.02 | locus YER110C, stronger effect = lower value 0.975 | locus YER111C, strain swi4, stronger effect = lower value 1 | locus YER155C, strain BEM2 (second series), stronger effect = lower value 1.05 | locus YER155C, strain BEM2, stronger effect = lower value 0.986 | locus YER167W, strain BCK2, stronger effect = lower value 0.989 | locus YFR010W, strain ubp6, stronger effect = lower value 1.02 | locus YGL078C, strain dbp3, stronger effect = lower value 0.974 | locus YGL086W, strain mad1, stronger effect = lower value 1 | locus YGL167C, strain pmr1, stronger effect = lower value 0.999 | locus YGL173C, strain kem1, stronger effect = lower value 1.01 | locus YGL227W, strain vid30, stronger effect = lower value 1.01 | locus YGL240W, strain doc1, stronger effect = lower value 0.999 | locus YGL248W, strain PDE1, stronger effect = lower value 0.994 | locus YGL253W, strain hxk2, stronger effect = lower value 1.02 | locus YGR078C, strain PAC10, stronger effect = lower value 0.998 | locus YGR135W, strain pre9, stronger effect = lower value 0.976 | locus YGR252W, strain gcn5, stronger effect = lower value 1.05 | locus YHR013C, strain ard1, stronger effect = lower value 1.01 | locus YHR027C, strain rpn1, stronger effect = lower value 1.02 | locus YHR030C, strain SLT2, stronger effect = lower value 0.992 and 0.987 | locus YHR079C, strain IRE1 (second series), stronger effect = lower value 0.978 | locus YHR079C, strain IRE1, stronger effect = lower value 0.982 | locus YHR094C, strain hxt1, stronger effect = lower value 0.993 | locus YHR129C, strain ARP1, stronger effect = lower value 0.997 | locus YHR142W, strain chs7, stronger effect = lower value 1.01 | locus YHR200W, strain rpn10, stronger effect = lower value 0.984 | locus YIL066C, strain RNR3, stronger effect = lower value 0.993 | locus YIL073C, strain SPO22, stronger effect = lower value 0.934 | locus YIL125W, strain kgd1, stronger effect = lower value 0.986 | locus YIR030C, strain dcg1, stronger effect = lower value 0.981 | locus YJL092W, strain hpr5, stronger effect = lower value 1.02 | locus YJL095W, strain BCK1 (second series), stronger effect = lower value 1.01 | locus YJL095W, strain BCK1, stronger effect = lower value 1 and 0.978 | locus YJL115W, strain asf1, stronger effect = lower value 1.04 | locus YJL129C, strain trk1, stronger effect = lower value 1.01 | locus YJL134W, strain LCB3, stronger effect = lower value 0.992 | locus YJL154C, strain vps35, stronger effect = lower value 1.01 | locus YJL164C, strain tpk1, stronger effect = lower value 1 | locus YJL166W, strain qcr8, stronger effect = lower value 1 | locus YJL168C, strain set2, stronger effect = lower value 0.986 | locus YJL187C, strain SWE1 (second series), stronger effect = lower value 0.983 | locus YJL187C, strain SWE1, stronger effect = lower value 1.01 | locus YJR043C, strain POL32, stronger effect = lower value 0.997
